{
  "source": "the supplement of paper PMC11001985",
  "data": [
    {"biological_target": "WLS (lysine site: K217) (UniProt Q5T9L3)", "sequence (Q5T9L3 whole entry)": "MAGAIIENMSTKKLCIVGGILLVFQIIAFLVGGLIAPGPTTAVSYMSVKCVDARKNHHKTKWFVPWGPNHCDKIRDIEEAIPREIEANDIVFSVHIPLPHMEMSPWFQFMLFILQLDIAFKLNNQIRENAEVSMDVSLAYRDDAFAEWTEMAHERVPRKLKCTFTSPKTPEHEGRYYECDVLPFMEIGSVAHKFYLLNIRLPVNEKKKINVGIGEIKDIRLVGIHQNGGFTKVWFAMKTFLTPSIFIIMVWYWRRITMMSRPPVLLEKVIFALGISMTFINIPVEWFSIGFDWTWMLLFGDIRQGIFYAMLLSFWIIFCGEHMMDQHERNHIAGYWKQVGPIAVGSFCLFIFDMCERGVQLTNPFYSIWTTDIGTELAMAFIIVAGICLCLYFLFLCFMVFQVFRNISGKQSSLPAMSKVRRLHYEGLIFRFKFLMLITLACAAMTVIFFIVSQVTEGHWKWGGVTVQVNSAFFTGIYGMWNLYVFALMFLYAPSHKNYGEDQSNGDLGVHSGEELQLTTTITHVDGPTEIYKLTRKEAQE", "experiment": "lysine labeling ratio R10:1 (500 µM / 50 µM probe), SILAC-ABPP in living cells; higher = lower intrinsic lysine reactivity toward the probe, active = 2 or less", "details": "HeLa; probe concentrations 500 vs 50 µM", "method": "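Living HeLa cells (SILAC light/heavy) in PBS at room temperature were labeled with 50 µM versus 500 µM of the lysine-reactive, reductant-cleavable probe OPA-S-S-alkyne (SILAC labeling time not stated). Probe-modified peptides were CuAAC-biotinylated, captured on neutravidin and eluted with DTT/IAA, then quantified by LC-MS/MS. R = median peptide ratio per lysine (500/50 µM), combined over 3 forward and 3 reverse SILAC replicates. Ratios are capped at 20; R < 2 = hyper-reactive.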", "values": [
      {"smiles": "C#CCNC(=O)CCSSCCC(=O)NCCc1ccc(C=O)c(C=O)c1", "lysine labeling ratio R10:1": "2.13 (inactive)"}
    ]}
  ]
}
